High-throughput results deposited in PubChem by several laboratories.
Compounds with a hit are over-represented: about 4.2% of the library has one in this group of screens.
RecA intein inh: inhibitors of M. tuberculosis RecA intein splicing. P9WHJ3. cell-free RecA intein splicing, fluorescence. inhibition, % (no concentration beside the values). hit rate 0.75% among 290,000; in the data active means inhibition above about 30%;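 further: 0% = vehicle wells and 100% = reference inhibitor control wells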
BJeLR viability: kills HRASV12-expressing BJeLR cells | BJeLR (HRASV12) viability, CellTiter-Glo ATP luminescence, 48 h | inhibition, % (concentration not given with the values) | hit rate 0.17% among 300,000; in the data active means inhibition above about 50%
FBA Mtb inh: inhibitors of M. tuberculosis fructose-bisphosphate aldolase; P9WQA3; purified M. tuberculosis FBA, fluorescence read-out; inhibition, % at 1 µM; hit rate 2.3% among 360,000; AID 588726; in the data active means inhibition above about 27%;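 further: 0% = vehicle and 100% = reference inhibitor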
Target sequence (P9WQA3 whole entry, looked up): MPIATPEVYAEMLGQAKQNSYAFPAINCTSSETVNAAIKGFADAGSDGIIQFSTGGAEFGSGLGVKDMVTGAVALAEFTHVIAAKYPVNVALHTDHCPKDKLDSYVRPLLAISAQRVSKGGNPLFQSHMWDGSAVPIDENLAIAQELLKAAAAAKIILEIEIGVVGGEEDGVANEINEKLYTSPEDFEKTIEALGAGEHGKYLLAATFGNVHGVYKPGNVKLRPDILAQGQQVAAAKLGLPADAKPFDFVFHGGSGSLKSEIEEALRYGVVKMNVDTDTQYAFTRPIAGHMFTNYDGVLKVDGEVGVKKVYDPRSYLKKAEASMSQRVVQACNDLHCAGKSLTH
PrPC surface inh: inhibitors of human cell surface prion protein PrPC; hit rate 0.43% among 370,000; TR-FRET read-out; AID 720596; inhibition, % at 13.8 µM; P04156; in the data active means inhibition above about 24%; further: 0% = median of the test wells and 100% = reference compound wells
GDH-TPI counter: GDH-TPI coupled enzyme inhibition counter-screen | GDH-TPI coupled enzyme counterscreen, NADH absorbance | inhibition, % at 4.8 µM | hit rate 1.2% among 360,000 | AID 588335; in the data active means inhibition above about 30%;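 further: 0% = DMSO wells and 100% = wells lacking the enzyme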
Active calls of the source: *; x = not tested or not shown; + = active, no number.

SMILES	RecA intein inh	BJeLR viability	FBA Mtb inh	PrPC surface inh	GDH-TPI counter
Cc1noc(/C=C/N(C)C)c1S(=O)(=O)N1CCCC(C(=O)Nc2ccccc2F)C1 (centres undefined)	8	4	0	-7	47*
O=C(Nc1ccc(F)cc1)OCCN1C(=O)CCC12CCC(c1ccc(Cl)cc1)CC2 (centres undefined)	x	x	x	7	x
COc1ccc(CN2CCC(=O)N(CCO)CC2)cc1OC	1	1	1	-6	9
CCCCNC(=O)C[C@H]1C[C@@]2(C(=O)OC)C(=C[C@H](C(C)C)O[C@@H]2C2CC2)N(CCc2ccc(OC)c(OC)c2)C1=O	x	x	x	-11	x
CC(C)(C)OC(=O)n1cc(-c2ccccc2)c2c(-c3ccccc3)c(O)ccc21	x	x	x	5	x
CCOC(=O)c1nn(-c2ccccc2)c(C(=O)OCC)c1N	2	-9	+	4	19
CNc1cnc(-c2ccccc2OC)cn1	x	x	125*	-6	19
CCCCCCCCN1C(=O)[C@@H](CC(=O)NCC2CCCCC2)C[C@@]2(C(=O)OC)C1=C[C@H](C1CCCC1)O[C@@H]2C	x	x	x	5	x
O=C(O)COc1ccc(/C=N/NC(=O)/C(=C/C=C/c2ccccc2)NC(=O)c2ccccc2)cc1	7	-12	3	-11	55*
N#Cc1ccc2nc(-c3ccc(CN4CCC5(CC4)CNc4ccccc45)cc3)c(-c3ccccc3)nc2c1	x	x	x	-6	x
CCOc1ccc(CN2CCN(c3cc(C)nc4c5c(C)cc(C)nc5nn34)CC2)cc1	-10	2	x	x	x
O=C1OC(c2ccc(F)cc2)=N/C1=C\C=C/c1ccccc1	1	-2	-4	6	-1
CN=C1NC(=O)/C(=C\c2cc(C)n(-c3ccccc3F)c2C)S1	x	x	x	12	x
C/C(=N\Nc1ccc(S(=O)(=O)N2CCCCC2)cn1)c1ccc(O)cc1	x	x	0	1	34*
Cc1ccc2cc(C3C(C#N)=C(N)Oc4c3ccc3cccnc43)c(=O)[nH]c2c1 (centres undefined)	-1	3	4	x	35*
COC(=O)c1ccccc1NC(=O)N1CCN(c2ccccc2F)CC1	3	-7	4	6	9
Cc1ccc(-n2[nH]c(C)c(/C=N/NC(=O)c3ccc([N+](=O)[O-])cc3)c2=O)c(C)c1	32*	9	0	-2	6
COc1cc(/C=C2\NC(=S)NC2=O)ccc1OCc1cccc(C(=O)O)c1	1	-1	2	-27	32*
N#CC(C#N)=NNc1ccc(S(=O)(=O)N2CCCC2)cc1	30*	6	-3	0	14
COC(=O)c1ccc(Nc2cc(C)nc3ccccc23)cc1	1	1	6	-7	42*
Cc1ccc(-n2c(SCC(=O)c3ccc(-c4ccccc4)cc3)nnc2-c2ccc(C(C)(C)C)cc2)cc1	x	x	x	-4	x
COc1ccc2c(c1)c1ncn(CC3CCCO3)c(=O)c1n2C (centres undefined)	-3	-1	+	-5	15
CCOc1ccc(/C=N/Nc2cc(N3CCOCC3)ncn2)c(O)c1	x	x	4	4	24
O=C(NN=Cc1ccc(O)cc1)c1ccccc1NS(=O)(=O)c1cccs1	x	x	4	-1	37*
Nc1ccc(-c2nc3ncccc3o2)cc1	-1	-10	+	14	43*
SMILES	RecA intein inh	BJeLR viability	FBA Mtb inh	PrPC surface inh	GDH-TPI counter
CCOC(=O)c1ccc(NC(=O)Nc2ccon2)cc1	2	58*	3	7	-22
ClC1=C(Cl)C(Cl)=C(Cl)C1=C/C=C/c1ccccc1	4	89*	-4	-9	5
Cc1nc2ccc(S(=O)(=O)NCC(=O)N(C)Cc3ccccc3Cl)cc2s1	x	x	x	4	x
CN1CCN(C(c2ccccn2)c2cc(Cl)c3cccnc3c2O)CC1 (centres undefined)	5	1	-1	-4	3
Nc1ccn([C@@H]2O[C@H](C(=O)N[C@H](Cc3ccccc3)C(=O)NCc3cccc4c3OCO4)[C@@H](O)[C@H]2O)c(=O)n1	x	x	x	-4	x
C[C@H]1[C@@H](OC(=O)NCCc2ccccc2)CC[C@@]23CCCN2C(=O)CCC[C@@H]13	x	x	x	-9	x
COc1ccc(NC(=O)Cn2cc(C(=O)c3ccco3)c3ccccc32)cc1	x	-3	1	7	31*
CC(C)(C)c1ccc(/C=C2/SC(N3CCCC3)=NC2=O)cc1	17	2	-1	-16	37*
Cc1ccc2[nH]c3c(N4CCc5ccccc5C4)ncnc3c2c1	7	19	9	14	17
COC(=O)C1=CN(Cc2ccccc2)C=C(C(=O)OC)C1c1cc(F)ccc1F	-184	1	122*	2	8
Cc1ccc(C)c(NC(=O)c2ccc(CS(=O)(=O)Cc3ccccc3C)o2)c1	x	x	x	-1	x
COc1ccc(C(=O)c2c(-c3ccc(OC)cc3)oc3ccc(-c4cc(OC)c(OC)c(OC)c4)cc23)cc1	-5	10	9	16	37*
COc1ccc2oc(-c3ccco3)cc(=O)c2c1	-2	10	116*	-7	54*
COc1cccc(Cn2c3ccc(NC(=O)CC(C)C(F)(F)F)cc3c(=O)n2C)c1 (centres undefined)	x	x	143*	3	9
CC1CN(CC(O)COC2CCC(C(C)(C)C)CC2)CC(C)O1 (centres undefined)	x	2	3	2	-2
COC(=O)c1cc(-c2cccs2)c(=O)n2c1CCC2	x	x	x	-17	x
COC(=O)[C@]12C[C@H](CC(=O)NCc3ccc(OC)c(OC)c3)C(=O)N(CCc3ccc(OC)c(OC)c3)C1=C[C@H](C1CCCC1)O[C@@H]2C	x	x	x	-1	x
COc1cc(C(=O)NCCNc2nc3c(C)cccc3cc2C#N)cc(OC)c1OC	x	x	1	-8	-1
Cc1ccccc1N(C(=O)c1snc(C(N)=O)c1N)C(C(=O)NCC1CCCO1)c1ccc(N(C)C)cc1 (centres undefined)	1	-2	3	-5	10
Cc1ccc(-c2nn(-c3ccccc3)cc2CO)cc1	2	7	0	-4	-10
CN(C)c1ccc(C(=O)c2ccccc2C(=O)O)c(O)c1	1	3	2	-5	41*
CN(C)C(=O)COC(=O)c1cc(Cl)cc(Cl)c1N	-6	0	127*	-2	5
N#CCCN(C(=O)CCl)c1cccc(Cl)c1	45*	4	-2	-1	-2
COC(=O)[C@]12C[C@H](CC(=O)NCc3cccs3)C(=O)N(Cc3ccccc3)C1=C[C@H](COCc1ccccc1)O[C@@H]2C	x	x	x	-6	x
O=C(Nc1ccc2c(c1)OCCO2)c1ccc(Br)c(S(=O)(=O)N2CCOCC2)c1	x	x	-5	13	36*
SMILES	RecA intein inh	BJeLR viability	FBA Mtb inh	PrPC surface inh	GDH-TPI counter
CCCn1c(SCC(=O)Nc2ccccc2CC)nnc1C(C)C	0	-6	-3	-1	-2
COC(=O)C1=C(C)N(C)C(=NCc2ccccc2C(F)(F)F)NC1CCc1ccccc1 (centres undefined)	x	x	x	-2	x
CCn1c2ccccc2c2cc(/C=N/NC(=O)c3cc(O)cc(O)c3)ccc21	5	8	16	-2	15
O=c1c2ccccc2oc2cc(NCCCN3CCOCC3)ccc12	-495	-13	+	1	22
Cc1ccccc1-c1ccc2c(c1)[C@@H]1C[C@H]3[C@@H](CN1CC2)[C@H](C)OC(c1ccccc1)N3C (some centres undefined)	x	x	x	-3	x
O=S(=O)(N[C@H]1CCCC[C@@H]1N1CCOCC1)c1ccc(Cl)cc1	x	x	x	4	x
COC(=O)N(C)C[C@H]1OCc2cn(nn2)CCCC(=O)N([C@H](C)CO)C[C@@H]1C	x	x	x	10	x
C=CCNC(=O)/C(=C/c1ccco1)NC(=O)c1ccc(Br)o1	-3	11	2	3	2
